From ChEMBL document CHEMBL4513146, “CO-ADD screening of Karazin Kharkiv National University (Ukraine) compounds” come the findings set out here.

Measured potencies and affinities stand elsewhere.

The assay relates to Klebsiella pneumoniae. As to conditions: Concentration 32 ug.mL-1;; ASSAY_TEST Inhibition of Bacterial Growth; detection method Absorption (OD600); MEDIA CAMHB; plate type 384well; NBS; CORNING #3640; time 18 hr.
The Inhibition is the change of the read-out against control, counted positive when it falls. Turning to `CC(C)Cn1c(=O)c2sccc2n2c(=O)n(Cc3ccccc3Cl)nc12`, the Inhibition was found to be 3.91%.

Consider `Cc1ccc(-n2ccn3c(=O)n(Cc4c(F)cccc4Cl)nc3c2=O)cc1C`, for which the Inhibition is 16.81%. Regarding `CCOc1ccccc1CNC(=O)CCc1nnc2ccc(-c3ccccc3)nn12`, the Inhibition worked out at 9.31%. Turning to `CCOc1ccccc1NC(=O)Cn1nc2c3c4c(sc3ncn2c1=O)CCCC4`, the Inhibition is recorded as 2.08%. Under `Cc1cccc(-c2nc(CSc3nc4ccccc4n4c(C)nnc34)c(C)o2)c1` stands 10.71%; under `O=c1c2nnc(SCc3cccc(F)c3)n2ccn1-c1ccc(Br)cc1`, 8.43%; under `CSc1cccc(NC(=O)Cn2nc3c(Sc4cccc(F)c4)nccn3c2=O)c1`, 0.95%.

Consider `CCc1ccc(N(Cc2cccc(F)c2)S(=O)(=O)c2cccn3c(C)nnc23)cc1`, for which the Inhibition is recorded as 8.24%.

With `CCOc1ccc(N(Cc2ccc(F)cc2)S(=O)(=O)c2ccc3nncn3c2)cc1`, the Inhibition was 4.23%. `CCc1ccccc1NC(=O)Cn1nc2c(SC3CCCCC3)nccn2c1=O`: the Inhibition is reported as 9.89%.

`Cc1cccc(NC(=O)Cn2nc3nc(N4CCCCCC4)ccn3c2=O)c1C`: the Inhibition was 16.3%. For `CSc1ccc(CNC(=O)Cn2nc3c(N4CC(C)CC(C)C4)nccn3c2=O)cc1` (stereo not given), the Inhibition was found to be 6.58%.

In the case of `COc1ccc(NC(=O)Cn2nc3c4cc(-c5cc(C)ccc5C)nn4ccn3c2=O)c(OC)c1`, the Inhibition amounted to 9.51%. Under `O=c1n(Cc2nc(-c3ccc(Cl)cc3)no2)nc2ccc(-c3ccccc3)nn12` stands 13.55%; under `Cc1ccc(Cn2c(=O)c3ccccc3n3c(=O)n(CC#N)nc23)cc1`, 6.47%. Next, `Cc1ccc(S(=O)(=O)Nc2ccc3nnc(-c4ccccc4)n3n2)cc1C`: 0.88%; `N#Cc1ccc(NC(=O)Cn2nc3c(SCc4ccc(Cl)cc4)nccn3c2=O)cc1`: 12.55%; `Cc1cccc(NC(=O)Cn2nc3ccc(-c4ccc(Cl)cc4)nn3c2=O)c1`: 7.75%. Next, `CCOc1ccc(NC(=O)CSc2nnc3c(=O)n(-c4ccc(OCC)cc4)ccn23)cc1`: 13.96%; `Cc1nnc2ccc(S(=O)(=O)N(Cc3ccc(F)cc3)c3ccc(Cl)cc3)cn12`: 9.19%; `CCc1nnc2ccc(S(=O)(=O)N(Cc3ccc(F)cc3)c3ccccc3)cn12`: -0.12%.

With `Cc1ccc(NC(=O)Cn2nc3c(N4CCCC4)nccn3c2=O)cc1Cl`, the Inhibition came out at 13.96%.

`Cc1ccc(CNC(=O)Cn2nc3c(Oc4ccccc4C)nccn3c2=O)cc1`: the Inhibition is listed as 12.47%. Take `COc1ccccc1-n1ccn2c(SCC(=O)Nc3ccc(C)c(F)c3)nnc2c1=O`: the Inhibition was 8.02%.

As to `O=C(Cn1nc2c(SC3CCCCC3)nccn2c1=O)Nc1ccccc1Br`, the Inhibition amounted to 3.34%.

For the molecule `COC(=O)c1ccc(Cn2nc3ccc(S(=O)(=O)N4CCCCCC4)cn3c2=O)o1`, the Inhibition amounted to 1.98%. Next, `CCCCn1c(=O)c2sccc2n2c(=O)n(CC(=O)N(C)c3ccccc3)nc12`: -1.65%. Next, `Cc1ccc(-c2ccc3nn(CC(=O)N4CCN(c5ccc(F)cc5)CC4)c(=O)n3n2)cc1C`: 1.03%; `CC1CC(C)CN(c2nccn3c(=O)n(CC(=O)Nc4cccc(C(F)(F)F)c4)nc23)C1` (stereo not given): 12.34%. Under `COc1ccc(N(Cc2ccc(OC)c(F)c2)S(=O)(=O)c2ccc3nncn3c2)cc1` stands 12.76%. As to `COc1ccc(NC(=O)CSc2nnc3c(=O)n(-c4cccc(F)c4)ccn23)cc1OC`, the Inhibition was found to be 7.43%. Under `O=c1c2sccc2n2c(=O)n(Cc3ccc(Br)cc3)nc2n1CCc1ccccc1` stands -2.03%; under `COc1cc(NC(=O)CSc2nnc3c(=O)n(-c4cccc(OC)c4)ccn23)cc(OC)c1`, 6.06%.

As for `O=C(Cn1nc2ccc(SCc3ccc(Cl)cc3)nn2c1=O)Nc1cccc(F)c1`, the Inhibition was -5.89%. Under `Cc1cccc(C)c1NC(=O)Cn1nc2n(C)c(=O)c3c(c(-c4ccccc4)cn3C)n2c1=O` stands 10.1%; under `Cc1cc2nn(CC(=O)Nc3cccc(F)c3)c(=O)n2c(Nc2ccc(F)c(C)c2)n1`, 7.53%. For `CCCc1nnc2c(=O)n(CC(=O)Nc3cccc(Br)c3)c3ccccc3n12`, the Inhibition turned out to be 0.59%. Next, `COc1ccccc1NC(=O)Cn1nc2c3cc(-c4ccc(Cl)cc4)nn3ccn2c1=O`: 7.17%; `Cc1cc2nn(CC(=O)Nc3cccc(C)c3C)c(=O)n2c(Nc2ccc(C)c(F)c2)n1`: 16.72%. In the case of `Cc1ccc(NC(=O)Cn2nc3c(Sc4ccccc4)nccn3c2=O)c(Br)c1`, the Inhibition worked out at 0.72%.
